# Source: PubChem BioAssay (The Scripps Research Institute Molecular Screening Center)
# In the library only some 2.3% were active in any assay of this set; here they are far more common.
# CHRM1 antagonist – human M1 muscarinic receptor antagonists, primary screen, CHO-K1 cells, Fluo-8 calcium fluorescence, 1536-well. Muscarinic acetylcholine receptor M1 (Homo sapiens), P11229. CHO-K1 hM1, ACh EC80 antagonist. inhibition, % at 3 µM. 360,000 tested, 1.3% active. AID 588852, 2011;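 active means percent inhibition above its own plate's cutoff, namely the mean of that plate's compound wells plus 3 SD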;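 further: peak over basal fluorescence ratio during 140 s after agonist addition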
# Target sequence (P11229 whole entry, looked up): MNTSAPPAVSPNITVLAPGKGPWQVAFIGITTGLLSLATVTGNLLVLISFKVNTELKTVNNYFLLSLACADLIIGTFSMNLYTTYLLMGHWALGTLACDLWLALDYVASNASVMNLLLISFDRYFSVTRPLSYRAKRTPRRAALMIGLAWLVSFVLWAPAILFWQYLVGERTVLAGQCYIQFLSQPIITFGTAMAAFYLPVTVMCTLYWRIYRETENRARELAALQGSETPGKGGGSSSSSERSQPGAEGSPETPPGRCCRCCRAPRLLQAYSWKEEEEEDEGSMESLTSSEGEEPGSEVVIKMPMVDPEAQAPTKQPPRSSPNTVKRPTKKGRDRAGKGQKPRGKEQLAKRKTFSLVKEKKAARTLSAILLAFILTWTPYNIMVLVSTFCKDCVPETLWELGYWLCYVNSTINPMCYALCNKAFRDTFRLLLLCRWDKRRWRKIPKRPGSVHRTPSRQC
# M1 ag – human M1 muscarinic receptor agonists, primary screen, Fluo-8 calcium fluorescence, CHO-K1 cells, HTS; CHO-K1 hM1, agonist mode; 0% DMSO, 100% acetylcholine EC100; 360,000 tested, 0.33% active; Muscarinic acetylcholine receptor M1 (Homo sapiens), P11229; activation, % at 3 µM;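 active means activation above the run's mean compound activation plus 3 SD, cut at about 16% in these data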;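 further: peak over basal fluorescence ratio within a 140 s kinetic read after compound addition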
# M1 PAM – human M1 muscarinic receptor positive allosteric modulators, primary screen, CHO-K1 cells, Fluo-8 calcium fluorescence, 1536-well; Muscarinic acetylcholine receptor M1 (Homo sapiens), P11229; CHO-K1 hM1, ACh EC20; 0% = ACh EC20, 100% = maximal ACh; activation, % at 3 µM; 360,000 tested, 0.088% active; in the data active means activation above about 19%, passing the limit was not always enough
# CHO-K1 Ca ag – counter-screen for M1 agonists: effect in parental CHO-K1 cells; Fluo-8 calcium fluorescence; scaled to maximal ATP response, vehicle zero; activation, % at 3 µM; 360,000 tested, 0.48% active; in the data active means activation above about 15%;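 further: untransfected CHO-K1 host cells lacking M1 receptor as counterscreen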
# CHO-K1 Ca PAM – nonselective calcium activators in parental CHO-K1 cells, primary screen, counter-screen for M1 PAM project, cell-based, Fluo-8 calcium fluorescence, full deck, 1536-well. activation, % at 3 µM. ATP EC20; 0% at ATP EC20, 100% at ATP max. 360,000 tested, 0.02% active. AID 602247, 2012;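 active means activation above the run cutoff, the mean activation of all test compounds plus 3 SD, cut at about 40% in these data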;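 further: peak over basal fluorescence ratio in a 140 s read after ATP addition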
# CHO-K1 Ca antag – counter-screen for M1 antagonists: effect in parental CHO-K1 cells; ATP-induced calcium, Fluo-8 fluorescence; inhibition, % at 3 µM; 360,000 tested, 0.6% active;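 active means inhibition above a per-plate cutoff, the plate's mean sample inhibition plus 3 SD, cut at about 24% in these data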
# Numbers stand for hits; n = inactive; x = no result shown; ! = a repeat was not active.
SMILES,CHRM1 antagonist,M1 ag,M1 PAM,CHO-K1 Ca ag,CHO-K1 Ca PAM,CHO-K1 Ca antag
COc1ccc2cc(S(=O)(=O)N3CCCCCC3)ccc2c1,n,n,n,n,n,n
O=NN(CCCl)C(=O)NCC1=C[N+](=O)CC=C1,x,x,x,n,n,n
COCCNC(=O)c1ccc(N2CC3CC(C2)c2cccc(=O)n2C3)c(NC(=O)c2ccc(Br)o2)c1 (centres undefined),n,n,n,n,n,n
CN(C(=O)Cn1c(=O)oc2ccccc21)C1CCCCC1,n,n,n,n,n,n
CCCCNc1cc(C)nc(NCc2ccccc2)n1,30.0,n,n,n,n,25.9
Nc1ncnc2c1ncn2[C@@H]1O[C@H](CO)C[C@H]1O,n,n,n,n,n,24.2
Cn1ccnc1C1CCCCN1Cc1nc(Cc2ccccc2F)no1 (centres undefined),98.6,n,n,n,n,n
C[C@@H]1CN([C@H](C)CO)C(=O)c2cc(C#Cc3ccccc3F)cnc2O[C@@H]1CN(C)S(=O)(=O)c1ccccc1F,n,n,n,n,n,24.8
CCOc1cc(CNCCSc2nnnn2C)cc(Br)c1OCc1ccccc1,29.1,n,n,n,n,n
CC(C)COC(=O)NCCOC(=O)Nc1cccc(Cl)c1,25,n,n,n,n,24
CCCOC(=O)c1cccc(Nc2nc(-c3cccnc3)nc3ccccc23)c1,34,n,n,n,n,n
COCC(C)NC(C(=O)Nc1ccc(Cl)c([N+](=O)[O-])c1)c1ccccc1 (centres undefined),n,n,31,n,n,n
CCc1nc2ccccc2c(C(=O)OCC(=O)N2CC(C)OC(C)C2)c1C (centres undefined),n,n,n,n,n,n
Cc1[nH]n2c(=O)c(C#N)c(-c3ccccc3)nc2c1-c1ccccc1,n,n,n,n,n,28
CCOc1cc2c(cc1/C=C(/C#N)c1ccc(C(=O)O)cc1)OCO2,n,n,n,18,n,n
CC12CCC(=O)C=C1CCC1C2CCC2(C)C(c3csc(N)n3)CCC12 (centres undefined),79.4,n,n,n,n,n
O=C(CN1CCCC1)NC(c1ccccc1)c1ccccc1,69,n,n,n,n,n
Cc1cccc(C(C)C)c1NC(=O)C(C)OC(=O)Cc1n[nH]c(=O)c2ccccc12 (centres undefined),n,n,n,n,n,n
Cc1ccccc1OCC(=O)OCC(=O)c1c[nH]c2ccccc12,n,n,n,n,n,n
COCCN(C(=O)CSc1nnc(-c2cccc(F)c2)n1N)c1c(N)n(Cc2ccccc2)c(=O)[nH]c1=O,n,n,n,n,n,n
COC(=O)C1CCN(C(=O)CN(C)Cc2ccc(C(C)(C)C)cc2)CC1,34,n,n,n,n,n
COc1ccc([C@H]2C[C@H](O)[C@@H](n3cc(COC(=O)c4ccccc4)nn3)CN2Cc2cccs2)cc1,n,n,n,n,n,31
Cc1ccc(S(=O)(=O)N2CCN(C(=O)C3CCN(c4ncnc5sc(C)c(C)c45)CC3)CC2)c(C)c1,n,n,29,n,n,n
Cc1ccc(/C=N/NC(=O)c2cc3c(s2)CCCC3)o1,n,n,n,n,n,n
Cc1ccccc1C1(O)c2ccccc2-c2ccccc21,n,n,n,n,n,n
SMILES,CHRM1 antagonist,M1 ag,M1 PAM,CHO-K1 Ca ag,CHO-K1 Ca PAM,CHO-K1 Ca antag
c1ccc2c(c1)OC(CCCN1CCCCC1)c1ccccc1S2 (centres undefined),46.0,n,n,n,n,n
CC(C)(C)OC(=O)N1CCC(c2cc(=O)n3[nH]cc(C(=O)Nc4ccc(F)c(Cl)c4)c3n2)CC1,n,n,n,n,n,n
O=S1(=O)c2ccc(Br)cc2N2CCC[C@@H]2CN1Cc1ccc(Cl)cc1,24,n,n,n,n,n
CCN1CCN(c2ccc(NC(=O)c3ccc4c(c3)OCO4)cc2)CC1,n,n,n,n,n,n
CSc1cccc(NS(=O)(=O)c2ccc3c(c2)CCN3C(C)=O)c1,n,n,n,18.4,n,29.1
Fc1ccc(-c2nc3ccccn3c2NCc2ccc3c(c2)OCO3)cc1,n,n,n,n,n,25.7
COc1ccc(C(=O)OCC(=O)Nc2ccc(OC(F)F)cc2)c(OC)c1,n,n,n,n,n,25
O=C(CN1CCN(c2ccccc2O)CC1)NC(c1ccccc1)c1ccccc1,n,n,n,n,n,n
COc1ccc(-c2cc(-c3ccccc3O)[nH]n2)cc1OC,31,n,n,n,n,25
O=c1c2ccccc2nc(SCc2ccc([N+](=O)[O-])cc2)n1-c1ccccc1,n,n,23,n,n,n
CCCCCCCCC(c1nc2ccccc2[nH]1)N1CCN=C(c2ccccc2)C1=O (centres undefined),n,n,n,n,n,n
CCOC(=O)C1CCCN(C(=S)Nc2ccc(OC)cc2)C1 (centres undefined),58,57,n,n,n,n
O=C(Nc1ccc(F)cc1)Nc1cc(OCC(F)(F)F)cc(OCC(F)(F)F)c1,n,n,n,n,n,32.1
Cc1cc(NS(=O)(=O)c2ccc(NC(=O)c3c(F)c(F)c(F)c(F)c3F)cc2)nc(C)n1,n,n,n,n,n,n
Cc1onc(-c2ccccc2)c1C(=O)Nc1ccc(-c2nnc3n2CCCCC3)cc1,n,n,n,n,n,n
COc1ccc(/C=N/N=C2/NC(=O)C(CC(=O)O)S2)cc1OS(=O)(=O)c1ccccc1 (centres undefined),n,n,n,n,n,n
CCOc1nc2cnccc2n(CC(=O)Nc2c(C)cccc2CC)c1=O,n,n,n,n,n,n
COc1cc(C(C(=O)NCc2ccccc2)N(C(=O)c2snc(C(N)=O)c2N)C2CCCC2)cc(OC)c1OC (centres undefined),n,n,n,n,n,n
COc1ccc(OC)c(NC(=O)Cn2cc(C=O)c3ccccc32)c1,n,n,n,n,n,n
c1ccc(CN2CCN(c3ncccn3)CC2)cc1,n,n,n,n,n,n
CCOC(=O)c1cc(CC)sc1NC(=O)c1cc(OC)c(OC)c(OC)c1,n,n,n,n,n,31.9
c1ccc2c(c1)nnn2Cn1nnc2ccccc21,n,n,n,n,n,n
CC1CC(C)CN(c2ccc(-n3cnnn3)cc2[N+](=O)[O-])C1 (centres undefined),n,n,n,n,n,n
O=C(Nc1cccc(S(=O)(=O)N2CCCC2)c1)c1cc(S(=O)(=O)N2CCOCC2)ccc1F,n,n,n,n,n,n
O=C(CCC1CCCC1)NNC(=O)c1ccccc1O,n,n,n,n,n,n
O=c1cc(-c2ccc(O)cc2)oc2cc(O)cc(O)c12,n,n,n,n,n,n
O=C(O)C1C2CCCCC2=C2CCCCC2C1C(=O)c1ccccc1 (centres undefined),n,n,n,n,n,n
O=S(=O)(NCCCCCNS(=O)(=O)c1ccccc1)c1ccccc1,n,n,n,n,n,24.1
